Reference: PubChem BioAssay (EPA / NIEHS)
The source made the active and inactive calls. Rule for the calls: active = hit-call score of the fitted dose curve at least 0.9, where 1 is the maximum; inactive = score below 0.9.

Assays:
Conditions in all cases: mRNA level, 48 h; actives raise or lower the signal
[1] = read-out: JUN Transcription Factor, JUN (gene 3725); test: LTEA_HepaRG_JUN: Life Technologies and Expression Analysis (LTEA) Assay for JUN Transcription Factor using HepaRG (AID 2283513)
In short: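 Gene-expression endpoint: JUN mRNA (qRT-PCR, normalized to three reference genes) in HepaRG cultures treated 48 h with chemicals, duplicate wells, 100 uM maximum with half-log dilutions; bidirectional fitting relative to 0.5% DMSO.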

[2] = read-out: Lipoprotein lipase (LPL), LPL (gene 4023); test: LTEA_HepaRG_LPL: Life Technologies and Expression Analysis (LTEA) Assay for Lipoprotein lipase (LPL) using HepaRG (AID 2283515)
In short: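 HepaRG, 48 h exposure, 8-pt half-log dilutions from 100 uM, 0.5% DMSO vehicle, duplicates; qRT-PCR (Fluidigm array) of LPL mRNA vs housekeeping genes; bidirectional curve fit relative to DMSO baseline.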

[3] = read-out: MicroRNA 122 (MIR122), gene 406906; test: LTEA_HepaRG_MIR122: Life Technologies and Expression Analysis (LTEA) Assay for MicroRNA 122 (MIR122) using HepaRG (AID 2283516); note: the transcript read is the microRNA miR-122
In short: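 Changes in transcript abundance, up or down relative to 0.5% DMSO vehicle, were scored after 48 h chemical treatment of HepaRG cells (maximum 100 uM). Quantification used TaqMan qRT-PCR normalized to housekeeping genes.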

[4] = read-out: matrix metalloproteinase-10 (MMP10), MMP10 (gene 4319); test: LTEA_HepaRG_MMP10: Life Technologies and Expression Analysis (LTEA) Assay for matrix metalloproteinase-10 (MMP10) using HepaRG (AID 2283517)
In short: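 Transcript levels come from Fluidigm qRT-PCR normalized to three housekeeping genes, with curves fitted bidirectionally against 0.5% DMSO. Human HepaRG cells were dosed for 48 hours at concentrations up to 100 uM.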

MYC, MYC (gene 4609) = test: LTEA_HepaRG_MYC: Life Technologies and Expression Analysis (LTEA) Assay for MYC using HepaRG (AID 2283518)
In short: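 Expression changes were scored by TaqMan qRT-PCR with ACTB, GAPDH and POLR2A normalization. Cultures in serum-free induction medium received duplicate 8-point concentration series, highest 100 uM, for 48 h; DMSO (0.5%) served as baseline.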

[5] = read-out: matrix metalloproteinase-3 (MMP3), MMP3 (gene 4314); test: LTEA_HepaRG_MMP3: Life Technologies and Expression Analysis (LTEA) Assay for matrix metalloproteinase-3 (MMP3) using HepaRG (AID 2283519)
In short: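 qRT-PCR read-out of MMP3 mRNA (normalised to three housekeeping genes) in HepaRG liver cells after 48 h chemical exposure; 8-point half-log series, top 100 uM, 0.5% DMSO vehicle. Bidirectional curve fitting against DMSO baseline.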

[6] = read-out: Paternally Expressed 10 (PEG10), PEG10 (gene 23089); test: LTEA_HepaRG_PEG10: Life Technologies and Expression Analysis (LTEA) Assay for Paternally Expressed 10 (PEG10) using HepaRG (AID 2283520);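 for AC50: differentiated HepaRG human liver cells in serum-free induction medium with 0.5% DMSO; PEG10 transcript by qRT-PCR normalised to ACTB GAPDH and POLR2A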
In short: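 After 48 h exposure of differentiated HepaRG cells (0.5% DMSO vehicle, eight concentrations up to 100 uM, duplicates), PEG10 mRNA was measured by TaqMan qRT-PCR. Values were normalised to endogenous control genes and analysed bidirectionally against vehicle.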

[7] = read-out: Protein phosphatase 2A (PPP2R4), PTPA (gene 5524); test: LTEA_HepaRG_PPP2R4: Life Technologies and Expression Analysis (LTEA) Assay for Protein phosphatase 2A (PPP2R4) using HepaRG (AID 2283522)
In short: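 Using HepaRG cultures maintained in 0.5% DMSO, chemicals are tested 48 h at up to 100 uM in duplicate. Induction or suppression of PPP2R4 mRNA, measured by qRT-PCR, is fitted bidirectionally against the vehicle baseline.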

[8] = read-out: Phosphatase and tensin (PTEN), PTEN (gene 5728); test: LTEA_HepaRG_PTEN: Life Technologies and Expression Analysis (LTEA) Assay for Phosphatase and tensin (PTEN) using HepaRG (AID 2283523)
In short: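 HepaRG, 48 h exposure, 8-pt half-log series from 100 uM top, 0.5% DMSO vehicle, duplicates. Readout: Fluidigm qRT-PCR of PTEN transcript; housekeeping normalization (ACTB, GAPDH, POLR2A). Gain or loss fitted relative to DMSO baseline.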

[9] = read-out: solute carrier (SLC22A1), SLC22A1 (gene 6580); test: LTEA_HepaRG_SLC22A1: Life Technologies and Expression Analysis (LTEA) Assay for solute carrier (SLC22A1) using HepaRG (AID 2283524)
In short: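 qRT-PCR readout (TaqMan, Fluidigm arrays) of SLC22A1 transcript, normalized to three housekeeping genes; bidirectional curve fit relative to 0.5% DMSO vehicle. Differentiated human HepaRG cells, 48 h chemical exposure, top concentration 100 uM, half-log steps, eight points.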

[10] = read-out: Pyruvate Dehydrogenase Kinase 4 (PDK4), PDK4 (gene 5166); test: LTEA_HepaRG_PDK4: Life Technologies and Expression Analysis (LTEA) Assay for Pyruvate Dehydrogenase Kinase 4 (PDK4) using HepaRG (AID 2283525)
In short: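 HepaRG (human liver line), 48 h chemical exposure, 8-pt half-log CRC top 100 uM, 0.5% DMSO vehicle, duplicates. Readout: TaqMan qRT-PCR of PDK4 mRNA, housekeeping-normalized; gain/loss fit relative to DMSO baseline.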

[11] = read-out: NAD(P)H dehydrogenase [quinone] 1 (NQO1), NQO1 (gene 1728); test: LTEA_HepaRG_NQO1: Life Technologies and Expression Analysis (LTEA) Assay for NAD(P)H dehydrogenase [quinone] 1 (NQO1) using HepaRG (AID 2283526)
In short: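 In this assay, gene expression is read by qRT-PCR after 48 h exposure of HepaRG cells to eight concentrations (max 100 uM, half-log) in 0.5% DMSO. Each chemical runs in duplicate, and activity is scored relative to vehicle.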

[12] = read-out: Nuclear factor erythroid 2-related factor 2 (Homo sapiens) (UniProt Q16236); test: LTEA_HepaRG_NFE2L2: Life Technologies and Expression Analysis (LTEA) Assay for Nuclear factor erythroid 2-related factor 2 (NFE2L2) Transcription Factor using HepaRG (AID 2283527)
In short: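 HepaRG, 48 h dosing, 8-pt half-log series from 100 uM in 0.5% DMSO, duplicates. Read-out: NFE2L2 mRNA by qRT-PCR (ACTB/GAPDH/POLR2A normalization). Bidirectional curve fit vs DMSO baseline.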

[13] = read-out: succinate dehydrogenase complex iron sulfur subunit B (SDHB), SDHB (gene 6390); test: LTEA_HepaRG_SDHB: Life Technologies and Expression Analysis (LTEA) Assay for succinate dehydrogenase complex iron sulfur subunit B (SDHB) using HepaRG (AID 2283528)
In short: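 A human HepaRG culture in serum-free induction medium received test chemicals for 48 h over an eight-point range capped at 100 uM. SDHB expression change was quantified by qRT-PCR.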

[14] = read-out: Signal transducer and activator of transcription 3 (Homo sapiens) (UniProt P40763); test: LTEA_HepaRG_STAT3: Life Technologies and Expression Analysis (LTEA) Assay for Signal transducer and activator of transcription (STAT3) using HepaRG (AID 2283529)
In short: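 HepaRG, 48 h exposure, 8-pt half-log series (top 100 uM), 0.5% DMSO vehicle, duplicates. Readout: STAT3 transcript by Fluidigm qRT-PCR, housekeeping-normalized; bidirectional fit vs DMSO baseline.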

[15] = read-out: solute carrier (SLCO1B1), SLCO1B1 (gene 10599); test: LTEA_HepaRG_SLCO1B1: Life Technologies and Expression Analysis (LTEA) Assay for solute carrier (SLCO1B1) using HepaRG (AID 2283530)
In short: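 Human HepaRG cultures treated for 48 h with an eight-concentration half-log series topping at 100 uM; SLCO1B1 measured by qRT-PCR and fitted bidirectionally relative to DMSO.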

[16] = read-out: sulfotransferase 2A1 (SULT2A1), SULT2A1 (gene 6822); test: LTEA_HepaRG_SULT2A1: Life Technologies and Expression Analysis (LTEA) Assay for sulfotransferase 2A1 (SULT2A1) using HepaRG (AID 2283531)
In short: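 Gene-expression endpoint in a human liver cell line: SULT2A1 mRNA change after 48 h chemical treatment, curves fitted in both directions relative to 0.5% DMSO vehicle. Concentrations spanned eight half-log steps from 100 uM.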

[17] = read-out: Transforming Growth Factor (TGFA), TGFA (gene 7039); test: LTEA_HepaRG_TGFA: Life Technologies and Expression Analysis (LTEA) Assay for Transforming Growth Factor (TGFA) using HepaRG (AID 2283532)
In short: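 qRT-PCR read-out of TGFA transcript, normalized to three housekeeping genes, fitted bidirectionally against 0.5% DMSO baseline. Human HepaRG cultures received chemicals for 48 h at eight half-log concentrations, top 100 uM.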

Measured: AC50

Signal transducer and activator of transcription 3 (Homo sapiens), sequence (P40763 whole entry, looked up): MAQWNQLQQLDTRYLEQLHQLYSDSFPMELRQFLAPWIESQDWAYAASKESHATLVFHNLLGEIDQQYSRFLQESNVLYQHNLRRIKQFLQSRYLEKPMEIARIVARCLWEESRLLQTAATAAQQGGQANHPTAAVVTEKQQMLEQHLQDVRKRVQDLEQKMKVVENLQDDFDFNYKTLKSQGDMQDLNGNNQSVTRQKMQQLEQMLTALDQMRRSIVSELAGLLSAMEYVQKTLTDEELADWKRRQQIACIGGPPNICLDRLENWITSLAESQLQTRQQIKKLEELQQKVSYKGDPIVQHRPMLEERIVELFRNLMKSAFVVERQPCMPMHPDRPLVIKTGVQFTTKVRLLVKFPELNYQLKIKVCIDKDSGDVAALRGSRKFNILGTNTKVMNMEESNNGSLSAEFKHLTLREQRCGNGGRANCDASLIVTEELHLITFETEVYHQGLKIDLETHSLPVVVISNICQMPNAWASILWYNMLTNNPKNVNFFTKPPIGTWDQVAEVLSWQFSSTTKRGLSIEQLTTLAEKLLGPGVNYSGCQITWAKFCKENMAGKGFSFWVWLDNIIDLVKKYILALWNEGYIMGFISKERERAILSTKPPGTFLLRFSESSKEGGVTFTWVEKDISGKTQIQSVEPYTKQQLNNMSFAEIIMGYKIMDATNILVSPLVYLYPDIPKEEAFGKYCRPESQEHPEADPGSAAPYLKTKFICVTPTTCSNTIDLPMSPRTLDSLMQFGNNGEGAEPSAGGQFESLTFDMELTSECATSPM
Nuclear factor erythroid 2-related factor 2 (Homo sapiens), sequence (Q16236 whole entry, looked up): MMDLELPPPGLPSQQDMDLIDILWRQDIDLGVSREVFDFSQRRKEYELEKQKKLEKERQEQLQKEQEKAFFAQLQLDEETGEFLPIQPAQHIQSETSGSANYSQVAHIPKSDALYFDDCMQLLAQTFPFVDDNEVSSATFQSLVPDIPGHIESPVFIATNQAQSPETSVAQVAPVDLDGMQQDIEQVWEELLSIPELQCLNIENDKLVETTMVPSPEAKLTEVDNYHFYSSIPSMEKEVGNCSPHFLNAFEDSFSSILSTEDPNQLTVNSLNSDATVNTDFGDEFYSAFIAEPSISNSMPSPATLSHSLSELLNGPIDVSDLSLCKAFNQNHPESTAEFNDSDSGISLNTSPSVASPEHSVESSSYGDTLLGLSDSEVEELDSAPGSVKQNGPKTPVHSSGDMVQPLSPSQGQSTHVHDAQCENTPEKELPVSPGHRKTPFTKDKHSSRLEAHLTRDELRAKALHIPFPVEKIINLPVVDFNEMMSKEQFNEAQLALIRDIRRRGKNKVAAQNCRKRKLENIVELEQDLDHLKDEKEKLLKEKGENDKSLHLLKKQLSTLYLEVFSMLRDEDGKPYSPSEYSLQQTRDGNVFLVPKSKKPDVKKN

Cn1c(=O)c2c(ncn2C)n(C)c1=O
inactive: all assays above

COc1ccc(/C=C/S(=O)(=O)NC(=O)c2ccc(C)cc2Cl)cc1
active: [6] 75.3 µM | [7] 0.11 µM | [10] 6.62 µM
inactive: all other assays above

CC(C)=CCC/C(C)=C/CO
inactive: all assays above

Oc1ccc2c(c1)-c1ccccc1C2
active: [2] 25.2 µM | MYC, MYC (gene 4609) 33.3 µM | [10] 25.2 µM | [12] 21.4 µM
inactive: all other assays above

CCCC(=O)OCC
inactive: all assays above

C=CCCCCCCCCC(=O)O
active: [8] 0.00821 µM
inactive: all other assays above

CCOC(=O)COc1ccc2c(c1)CC(NCC(O)c1cccc(Cl)c1)CC2 (centres undefined)
inactive: all assays above

CC(=O)c1ccc2c(c1)[C@H](NC(=O)c1ccc(F)cc1)[C@@H](O)C(C)(C)O2
inactive: all assays above
